The text below walks through data of PubChem BioAssay.

Each structure is given as a SMILES string. Results filed as inconclusive are left out. The source made the active and inactive calls.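 Rule for the calls, unless noted: active = inhibition above 50%, about 3 SD of the validation set; inactive = the rest.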

Experiment [1] is described as follows: yeast TOR pathway RPL19A-GFP modulators, primary screen, cell-based, S. cerevisiae, multiplex flow cytometry (AID 1862; in the data active = percent of DMSO control GFP below about 86%;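 note: lower values mimic rapamycin by blocking the RPL19A rise seen in DMSO cells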). The conditions noted are these: S. cerevisiae RPL19A-GFP strain, flow cytometry fluorescence, 3 h; at 10 µM; stronger effect = lower value. For orientation: A flow cytometer gives signals particle by particle.
Experiment [2] is described as follows: modulators of MEP2-GFP levels in yeast, primary screen, S. cerevisiae, multiplex flow cytometry (AID 1867;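 active = GFP response, as percent of the DMSO control, above the screen-wide mean plus 3 SD, about 139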;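 note: median GFP channel fluorescence of barcode-gated MEP2-GFP cells measured by flow cytometry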). The conditions noted are these: S. cerevisiae MEP2-GFP strain, 3 h, at 10 µM, stronger effect = higher value, 100% means same as DMSO wells.
A short description of experiment [3]: modulators of CIT2-GFP expression in yeast, primary screen, S. cerevisiae, GFP fusion, multiplex flow cytometry (AID 1870;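 active = percent response above a set limit, the screen-wide mean plus 3 SD, cut at about 130% in these data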;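 note: barcoded CIT2-GFP strain pooled with four other GFP strains with rapamycin as positive control; median GFP fluorescence per well over plate mean of DMSO wells so 100% = DMSO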). Conditions: 3 h, at 10 µM, stronger effect = higher value.
A short description of experiment [4]: modulators of LAP4-GFP expression in yeast, primary screen, S. cerevisiae, multiplex flow cytometry (AID 1873;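 active = GFP signal, as percent of the solvent control, above the screen mean plus 3 SD, about 149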). Conditions: 3 h, at 10 µM, stronger effect = higher value.
Experiment [5] in a line: modulators of AGP1-GFP expression in yeast TOR pathway, primary screen, cell-based, multiplex flow cytometry, S. cerevisiae (AID 1887;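 active = GFP signal above the screen-wide mean plus 3 SD, that is over about 124.5% of the solvent control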;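 note: AGP1-GFP fusion strain of S. cerevisiae within a five-strain barcoded multiplex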). The conditions noted are these: 3 h, at 10 µM, stronger effect = higher value.
Experiment [6] can be described thus: inhibitors of CD8+ T cell-vesicle binding, pilot screen, LFA-1/ICAM-1 modulator project, MLPCN validation set, flow cytometry (AID 2523;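 active = response below a set limit, under 55% cells CD8-positive and vesicle-bound, and CD8 cells' 90th-percentile brightness under 279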;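 for vesicle binding response: mean PE anti-B7-1 fluorescence of CD8+ cells relative to row control; 100% = QL9-loaded vesicles with DMSO vehicle in the same plate row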). Conditions: 2C mouse CD8+ T cells, at 7 µM, stronger effect = lower value; double positive events: measured here: CD8+/vesicle+ event percentage.
Experiment [7] has as its target Integrin beta-1 (Homo sapiens) + Integrin alpha-4 (Homo sapiens) (UniProt P13612+P05556). The experiment in a line: inhibition of HUTS-21 binding to VLA-4, pilot screen, VLA-4 allosteric modulator project, U937 cells, HUTS-21 mAb, flow cytometry, validation set (AID 2674).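 Note: antibody binding induced by the VLA-4 ligand LDV present at three times its Kd; 0% = LDV ligand with antibody and no compound and 100% = antibody without LDV.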 The conditions noted are these: HUTS-21 LIBS mAb binding, at 6.7 µM, stronger effect = higher value, binding induced by LDV ligand.

Experiment [8] in a line: superoxide lowering in aged yeast cells, pilot screen, validation compound set (AID 2706;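 active = superoxide response below 65% of plate, a cut near 3 SD across the whole screen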;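 note: yeast exposed to compound for one week at 30 degrees C before staining; 100% = mean of all compound wells on the same plate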). Conditions: S. cerevisiae aging, superoxide DHE fluorescence; at 10 µM; stronger effect = lower value.
For experiment [9], the target named is Beta-adrenergic receptor kinase 1 (Homo sapiens) (UniProt P25098). In words: GRK2 binders displacing RNA aptamer, biochemical, validation, human GRK2, bead flow cytometry (AID 488806;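 active = aptamer binding inhibition above 30%, about 3 SD of noise from non-fluorescent compounds; inactive = inhibition at or below 30%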). Conditions: bead-bound GRK2, FAM-aptamer displacement, at 10 µM, stronger effect = higher value.
Chain of Beta-adrenergic receptor kinase 1 (Homo sapiens) (P25098 whole entry, looked up): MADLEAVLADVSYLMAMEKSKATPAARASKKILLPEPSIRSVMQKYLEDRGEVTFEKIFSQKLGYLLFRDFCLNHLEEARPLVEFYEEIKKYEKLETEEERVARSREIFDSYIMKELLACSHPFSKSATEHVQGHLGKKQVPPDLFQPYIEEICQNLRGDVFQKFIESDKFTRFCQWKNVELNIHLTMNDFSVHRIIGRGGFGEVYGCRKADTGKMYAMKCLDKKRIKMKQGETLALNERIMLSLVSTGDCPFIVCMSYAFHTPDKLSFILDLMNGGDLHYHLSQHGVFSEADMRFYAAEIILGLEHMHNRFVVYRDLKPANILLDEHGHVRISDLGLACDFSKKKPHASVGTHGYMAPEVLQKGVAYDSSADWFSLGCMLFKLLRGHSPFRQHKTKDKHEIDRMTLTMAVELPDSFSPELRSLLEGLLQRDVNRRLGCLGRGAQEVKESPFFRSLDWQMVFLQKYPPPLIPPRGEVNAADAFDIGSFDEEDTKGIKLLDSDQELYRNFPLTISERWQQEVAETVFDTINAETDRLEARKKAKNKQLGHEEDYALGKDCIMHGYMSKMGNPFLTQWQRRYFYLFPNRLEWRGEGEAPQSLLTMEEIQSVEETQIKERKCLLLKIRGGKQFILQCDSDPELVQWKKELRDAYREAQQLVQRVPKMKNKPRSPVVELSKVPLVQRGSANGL
Experiment [10] has as its target Beta-2 adrenergic receptor (Homo sapiens) (UniProt P07550). The experiment in a line: beta2AR agonists driving receptor internalization, pilot screen, cell-based, FAP fluorogen, flow cytometry, validation set (AID 504459;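 active = percent response above 42, roughly 3 SD of non-fluorescent test compounds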;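 note: agonist-driven loss of surface beta2AR via internalization measured by FAP dye flow cytometry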). Conditions: Am2.2-beta2AR cells, FAP surface receptor flow cytometry; at 10 µM; stronger effect = higher value.
For experiment [11], the target named is AP-2 complex subunit beta (Homo sapiens) (UniProt P63010). In words: inhibitors of arrestin peptide binding to AP2, pilot screen, biochemical, validation set, GST-AP2 beads, flow cytometry (AID 504541;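 active = inhibition above 54%, about 3 SD of non-fluorescent compounds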;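 note: AP2 carries R879A mutation and is captured from E. coli lysate; bead-bound FITC arrestin peptide fluorescence measuring arrestin peptide binding to AP2; 0% = DMSO wells and 100% = excess unlabeled arrestin peptide control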). Conditions: FITC arrestin peptide, at 10 µM, stronger effect = higher value, AP2 beta2 appendage fragment, R879A mutant.
Chain of AP-2 complex subunit beta (Homo sapiens) (P63010 whole entry, looked up, the tested form may be a part, one chain of several): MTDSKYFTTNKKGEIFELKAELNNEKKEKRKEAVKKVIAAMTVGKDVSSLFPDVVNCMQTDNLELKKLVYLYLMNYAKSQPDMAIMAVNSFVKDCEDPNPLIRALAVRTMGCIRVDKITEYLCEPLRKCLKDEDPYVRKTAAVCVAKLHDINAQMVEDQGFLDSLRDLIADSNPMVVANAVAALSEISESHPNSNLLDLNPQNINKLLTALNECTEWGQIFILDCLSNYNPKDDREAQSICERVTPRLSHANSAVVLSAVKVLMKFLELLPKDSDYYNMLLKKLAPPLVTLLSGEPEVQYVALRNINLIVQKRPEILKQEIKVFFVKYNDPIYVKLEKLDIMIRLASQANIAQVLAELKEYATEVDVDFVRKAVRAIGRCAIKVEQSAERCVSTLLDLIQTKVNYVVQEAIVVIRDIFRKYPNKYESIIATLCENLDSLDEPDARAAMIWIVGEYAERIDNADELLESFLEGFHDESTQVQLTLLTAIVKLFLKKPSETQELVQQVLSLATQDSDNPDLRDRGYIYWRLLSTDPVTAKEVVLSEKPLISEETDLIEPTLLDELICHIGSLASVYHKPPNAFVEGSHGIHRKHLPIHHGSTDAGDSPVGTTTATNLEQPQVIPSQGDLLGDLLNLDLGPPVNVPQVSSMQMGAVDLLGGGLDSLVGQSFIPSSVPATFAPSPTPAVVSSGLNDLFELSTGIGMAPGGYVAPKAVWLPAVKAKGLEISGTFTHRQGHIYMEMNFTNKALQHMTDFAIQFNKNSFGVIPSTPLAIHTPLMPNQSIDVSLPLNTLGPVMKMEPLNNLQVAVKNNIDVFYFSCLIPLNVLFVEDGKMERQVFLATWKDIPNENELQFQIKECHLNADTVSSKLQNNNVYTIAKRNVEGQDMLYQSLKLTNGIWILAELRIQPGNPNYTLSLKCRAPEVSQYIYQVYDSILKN
A short description of experiment [12]: yeast V-ATPase proton transport modulators, S. cerevisiae, pHLuorin, HTS validation (AID 504600; in the data active = response above about 15%;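 note: plate controls were DMSO for no effect and reference compound for full effect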). Conditions: S. cerevisiae pHLuorin cytosolic pH, at 10 µM, stronger effect = higher value.
The subject of experiment [13] is anti-desmoglein-3 scFv antibody binding to human DSG3. In words: inhibitors of anti-DSG3 scFv binding to DSG3, pilot screen, biochemical, validation compound set, bead-based, flow cytometry (AID 588368;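 active = binding below the plate cutoff, the plate median minus 3 SD, with a reading above zero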;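 note: signal is the median channel fluorescence of bead-bound GFP antibody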). Conditions: Protein G beads, DSG3-Fc, scFv-GFP binding, at 10 µM, stronger effect = lower value.
Experiment [14] in a line: inhibitors of fungal efflux pumps CDR1, CDR2, MDR1, pilot screen, validation compound set, multiplex, phenotypic (AID 588506;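 active = efflux inhibition above 0.42, the validation set average plus 4 SD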;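 note: Nile Red retained in cells so higher fluorescence means more efflux inhibition; 0 = negative control wells and 1 = enniatin B 25 µM full block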). The conditions noted are these: S. cerevisiae pump-expressing triplex, Nile Red efflux flow cytometry; at 10 µM; stronger effect = higher value; the pumps come from Candida albicans.
Experiment [15] addresses ATP-binding cassette sub-family B member 6 (Homo sapiens) (UniProt Q9NP58). In words: ABCB6 transporter inhibitors, pilot screen, K562-ABCB6 cells, flow cytometry, validation set (AID 588550;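 active = inhibition above the screen-wide mean plus 3 SD, about 51%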;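 note: 0% = DMSO wells and 100% = benzethonium chloride 70 µM positive control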). The conditions noted are these: K562-ABCB6 porphyrin accumulation, 1 h, at 10 µM, stronger effect = higher value.
Experiment [16] can be described thus: promoters of myeloid differentiation in arrested cells, primary screen, cell-based, GFP/MAC1 double positive, flow cytometry, validation set (AID 588685;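 active = differentiation response of at least 50%, scaled between solvent and reference control, from cells with both markers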;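 note: compound exposure lasts four days before antibody staining and flow analysis; 0% = DMSO wells and 100% = 5 µM fulvestrant positive control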). The conditions noted are these: ER-HoxA9 marrow cells, stronger effect = higher value, normalized: vehicle 0, fulvestrant 100.

Chain of Integrin beta-1 (Homo sapiens) + Integrin alpha-4 (Homo sapiens) (P05556 whole entry, looked up): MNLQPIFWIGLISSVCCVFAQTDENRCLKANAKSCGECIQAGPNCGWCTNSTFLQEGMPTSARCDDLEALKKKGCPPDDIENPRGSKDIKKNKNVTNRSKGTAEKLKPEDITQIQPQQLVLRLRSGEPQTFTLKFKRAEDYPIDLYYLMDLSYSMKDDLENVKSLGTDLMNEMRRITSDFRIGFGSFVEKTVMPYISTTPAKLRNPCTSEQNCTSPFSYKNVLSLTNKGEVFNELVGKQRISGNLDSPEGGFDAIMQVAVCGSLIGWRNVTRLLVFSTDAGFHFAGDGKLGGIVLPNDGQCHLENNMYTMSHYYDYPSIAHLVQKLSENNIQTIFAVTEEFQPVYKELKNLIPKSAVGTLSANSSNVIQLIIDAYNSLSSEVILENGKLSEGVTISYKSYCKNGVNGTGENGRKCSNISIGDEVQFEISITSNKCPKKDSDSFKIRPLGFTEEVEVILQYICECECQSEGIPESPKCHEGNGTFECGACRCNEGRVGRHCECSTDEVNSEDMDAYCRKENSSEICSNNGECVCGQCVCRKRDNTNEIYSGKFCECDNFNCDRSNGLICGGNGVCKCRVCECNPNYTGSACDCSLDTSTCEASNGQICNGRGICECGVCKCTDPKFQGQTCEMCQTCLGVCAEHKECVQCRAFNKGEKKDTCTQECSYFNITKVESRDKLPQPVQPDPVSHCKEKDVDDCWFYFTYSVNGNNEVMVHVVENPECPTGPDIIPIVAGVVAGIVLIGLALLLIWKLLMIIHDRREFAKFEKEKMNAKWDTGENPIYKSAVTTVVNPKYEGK
Chain of Integrin beta-1 (Homo sapiens) + Integrin alpha-4 (Homo sapiens) (P13612 whole entry, looked up): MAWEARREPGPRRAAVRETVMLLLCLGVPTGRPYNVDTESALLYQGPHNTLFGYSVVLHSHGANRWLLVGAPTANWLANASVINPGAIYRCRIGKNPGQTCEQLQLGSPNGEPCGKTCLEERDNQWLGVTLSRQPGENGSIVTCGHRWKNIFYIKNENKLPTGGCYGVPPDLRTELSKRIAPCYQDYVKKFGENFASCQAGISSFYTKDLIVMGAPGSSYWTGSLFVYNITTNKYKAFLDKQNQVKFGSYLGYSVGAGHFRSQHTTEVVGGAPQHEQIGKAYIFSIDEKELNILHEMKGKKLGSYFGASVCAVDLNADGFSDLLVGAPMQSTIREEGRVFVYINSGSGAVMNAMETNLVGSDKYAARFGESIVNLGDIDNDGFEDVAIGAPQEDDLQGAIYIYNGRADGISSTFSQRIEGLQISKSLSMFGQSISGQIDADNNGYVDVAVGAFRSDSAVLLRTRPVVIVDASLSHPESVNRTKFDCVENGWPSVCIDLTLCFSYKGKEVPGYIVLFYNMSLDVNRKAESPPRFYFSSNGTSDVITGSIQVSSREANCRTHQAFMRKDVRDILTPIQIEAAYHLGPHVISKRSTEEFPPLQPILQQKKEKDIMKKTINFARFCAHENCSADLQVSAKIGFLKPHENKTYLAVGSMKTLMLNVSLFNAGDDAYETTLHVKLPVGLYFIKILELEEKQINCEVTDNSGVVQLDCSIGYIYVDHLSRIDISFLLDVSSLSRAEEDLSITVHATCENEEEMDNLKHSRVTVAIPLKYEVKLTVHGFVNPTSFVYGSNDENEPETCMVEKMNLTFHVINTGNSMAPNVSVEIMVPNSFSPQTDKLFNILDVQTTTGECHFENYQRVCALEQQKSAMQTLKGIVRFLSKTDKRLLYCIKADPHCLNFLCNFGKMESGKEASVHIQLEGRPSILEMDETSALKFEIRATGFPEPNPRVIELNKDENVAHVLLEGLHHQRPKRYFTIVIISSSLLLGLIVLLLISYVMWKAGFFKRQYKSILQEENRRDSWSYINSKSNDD
Chain of ATP-binding cassette sub-family B member 6 (Homo sapiens) (Q9NP58 whole entry, looked up): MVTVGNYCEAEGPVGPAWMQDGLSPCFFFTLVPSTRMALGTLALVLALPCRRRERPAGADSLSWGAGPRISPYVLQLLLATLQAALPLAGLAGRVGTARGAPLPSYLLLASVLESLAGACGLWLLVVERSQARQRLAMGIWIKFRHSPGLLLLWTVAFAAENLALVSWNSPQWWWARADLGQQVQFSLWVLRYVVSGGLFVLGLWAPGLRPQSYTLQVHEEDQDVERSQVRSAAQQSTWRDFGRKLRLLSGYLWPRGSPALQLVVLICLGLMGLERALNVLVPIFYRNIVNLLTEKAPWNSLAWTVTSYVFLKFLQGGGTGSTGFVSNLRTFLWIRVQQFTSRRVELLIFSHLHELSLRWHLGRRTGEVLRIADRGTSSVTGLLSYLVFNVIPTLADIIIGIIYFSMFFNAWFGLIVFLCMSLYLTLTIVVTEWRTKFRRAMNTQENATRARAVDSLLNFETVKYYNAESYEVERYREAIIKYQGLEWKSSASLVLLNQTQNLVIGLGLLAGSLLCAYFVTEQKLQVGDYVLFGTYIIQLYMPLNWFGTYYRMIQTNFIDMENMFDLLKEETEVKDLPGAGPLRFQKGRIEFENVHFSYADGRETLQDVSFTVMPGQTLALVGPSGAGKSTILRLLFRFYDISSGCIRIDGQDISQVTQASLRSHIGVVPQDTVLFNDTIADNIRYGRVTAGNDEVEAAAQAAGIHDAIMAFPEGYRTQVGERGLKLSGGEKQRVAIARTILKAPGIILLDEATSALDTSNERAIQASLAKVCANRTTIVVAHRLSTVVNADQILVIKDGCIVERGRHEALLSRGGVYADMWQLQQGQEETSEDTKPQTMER
Chain of Beta-2 adrenergic receptor (Homo sapiens) (P07550 whole entry, looked up): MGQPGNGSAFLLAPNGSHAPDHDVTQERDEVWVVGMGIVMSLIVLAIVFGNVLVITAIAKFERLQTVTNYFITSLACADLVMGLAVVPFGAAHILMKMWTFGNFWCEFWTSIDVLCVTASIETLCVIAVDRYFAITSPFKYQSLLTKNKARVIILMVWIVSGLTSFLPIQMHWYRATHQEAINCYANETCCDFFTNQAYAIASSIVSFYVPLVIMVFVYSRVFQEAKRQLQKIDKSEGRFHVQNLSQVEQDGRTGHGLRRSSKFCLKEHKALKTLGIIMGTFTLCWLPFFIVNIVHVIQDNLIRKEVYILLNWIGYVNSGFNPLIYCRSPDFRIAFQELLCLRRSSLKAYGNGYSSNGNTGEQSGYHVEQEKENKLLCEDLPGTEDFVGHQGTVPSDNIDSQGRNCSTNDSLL

For the compound `Cc1cccc(-n2c(Cc3ccccc3)n[nH]c2=S)c1`, the percent of DMSO control GFP in [1] is 93.9% (inactive). Moreover, the GFP response vs DMSO is 106% (inactive) in experiment [2] and 124% (inactive) in [4]. In [3], the percent response of DMSO control is 88.2% (inactive). Also, the GFP response, % of DMSO in experiment [5] was 100% (inactive). The compound also came in with a double positive events in experiment [6] of 61.2%. The vesicle binding response in [6] is 102% (inactive). Also, the values for the inhibition in [7], in experiment [11] and in experiment [15] were -18.2% (inactive), -2.3% (inactive) and 4% (inactive), respectively. In addition, in experiment [8], the superoxide response (% of plate) is 103% (inactive). In addition, the aptamer binding inhibition in experiment [9] is 4% (inactive). Also, the response is -0.19% (inactive) in [10] and 1.08% (inactive) in experiment [12]. Moreover, the binding (% of control) in experiment [13] is 95.5% (inactive). Further, the efflux inhibition (fraction of control) in experiment [14] is -0.1 (inactive). Also, in [16], the differentiation response was -13.6% (inactive).

With `O=C1c2ccccc2C(=O)N1/N=C/c1ccc(Oc2ccc([N+](=O)[O-])cn2)cc1`, the percent of DMSO control GFP in experiment [1] was 103% (inactive). In addition, the GFP response vs DMSO in [2] is 107% (inactive); in experiment [4] it was 92% (inactive). Also, the percent response of DMSO control in [3] is 115% (inactive). Further, the GFP response, % of DMSO in [5] is 107% (inactive). Also, the double positive events in experiment [6] was 56.2%. Moreover, the vesicle binding response in [6] was 38.7% (inactive). Also, the inhibition (commonly the change of the read-out against control, counted positive when it falls) in experiment [7] is 12% (inactive); in experiment [11], 2.91% (inactive); in experiment [15] it was -7% (inactive). Further, the superoxide response (% of plate) in experiment [8] is 106% (inactive). Also, the aptamer binding inhibition in experiment [9] is 0% (inactive). Further, the response in [10] is -4.65% (inactive); in [12], -3.15% (inactive). Moreover, the binding (% of control) in [13] is 92.5% (inactive). Further, the efflux inhibition (fraction of control) in experiment [14] is -0.01 (inactive). In experiment [16], the differentiation response is -7.57% (inactive).

For the compound `Cc1cccc2c1CC(C)(C)N/C2=C\C(N)=O`, the percent of DMSO control GFP in experiment [1] was 98.7% (inactive). Further, the results for the GFP response vs DMSO in experiment [2] and in [4] were 102% (inactive) and 103% (inactive), respectively. Moreover, the percent response of DMSO control in [3] was 91.8% (inactive). Moreover, in experiment [5], the GFP response, % of DMSO was 104% (inactive). Also, in experiment [6], the double positive events came out at 63.7%. Also, the vesicle binding response in experiment [6] is 148% (inactive). For the same compound, the inhibition is -217% (inactive) in [7], 10.1% (inactive) in experiment [11] and -25% (inactive) in [15]. The superoxide response (% of plate) in experiment [8] was 99% (inactive). For the same compound, the aptamer binding inhibition in [9] is 0% (inactive). Also, the response was -10.2% (inactive) in [10] and -3.68% (inactive) in experiment [12]. Moreover, the binding (% of control) in experiment [13] was 113% (inactive). In experiment [14], the efflux inhibition (fraction of control) is 0.04 (inactive). In experiment [16], the differentiation response is -12.9% (inactive).

Regarding `O=C(NCc1ccc2c(c1)OCO2)c1ccc2c(c1)OCCO2`, in [1], the percent of DMSO control GFP is 101% (inactive). Besides, the GFP response vs DMSO is 105% (inactive) in [2] and 92.6% (inactive) in [4]. In addition, the percent response of DMSO control in experiment [3] is 105% (inactive). Also, the GFP response, % of DMSO in experiment [5] is 101% (inactive). This compound also had a double positive events in experiment [6] of 61%. Moreover, the vesicle binding response in [6] is 132% (inactive). For the same compound, the results for the inhibition in experiment [7], in experiment [11] and in [15] were 11% (inactive), -6.32% (inactive) and 11% (inactive), respectively. In addition, in [8], the superoxide response (% of plate) was 104% (inactive). For the same compound, the aptamer binding inhibition in experiment [9] is -1% (inactive). The response in experiment [10] is 0.83% (inactive); in [12] it was -0.38% (inactive). For the same compound, in experiment [13], the binding (% of control) was 103% (inactive). The efflux inhibition (fraction of control) in [14] was -0.21 (inactive). The differentiation response in experiment [16] was 20.3% (inactive).
